PubChem BioAssay (NCATS)
Results filed as inconclusive are left out. Unmarked numbers belong to inactive results. Active and inactive are the calls of the source. Calls follow the shape of the dose curve; as a rule, active = well fitted cell-killing curve with a large enough effect; inconclusive = small, poorly fitted or top-dose-only effect, or effect the other way; inactive = no such curve, though single readings can be large or run the other way.

Test: Quantitative High-Throughput drug screen in 47 multiple myeloma cell lines against the NCATS MIPE library collection: JIM1_ECACC cell viability assay (AID 1918964)
Conditions: JIM1 myeloma viability, CellTiter-Glo ATP luminescence, 48 h; series mostly up to 45.8 µM; viability (% of DMSO): at the top concentration
Procedure, shortened: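 Viability readout: CellTiter-Glo luminescence following 5 min room-temperature incubation with reagent. Prior exposure: 48 h, 37C, humidified 5% CO2, 500 cells per well.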
Potency is read from the fitted curve at half-maximal effect.

| Structure (SMILES) | viability (% of DMSO) [%] | Potency |
| --- | --- | --- |
| CN(C)CCOc1ccc(C(=C(CCCl)c2ccccc2)c2ccccc2)cc1 | 121 |  |
| CC(C)n1c(C=C[C@H](O)C[C@H](O)CC(=O)O)c(-c2ccc(F)cc2)c2ccccc21 |  | 7.43 µM (active) |
| CN[C@@H]1[C@@H](O)[C@@H](O[C@@H]2[C@@H](O)[C@H](O[C@H]3O[C@H](CN)[C@@H](O)[C@H](O)[C@@H]3O)[C@@H](N)C[C@@H]2NC(=O)[C@@H](O)CN)OC[C@]1(C)O | 117 |  |
| CCCCC(C)(C)[C@H](O)C=C[C@H]1[C@H](O)CC(=O)[C@H]1CC=CCCCC(=O)O | 110 |  |
| CC(C)Oc1cc(Nc2nc(N[C@@H](C)c3ccc(F)cn3)ncc2Cl)[nH]n1 |  | 20.9 µM (active) |
| COc1ccc(Cn2ccc3ccc(C(=O)NO)cc32)cc1 | 117 |  |
| Cc1nc2c([nH]1)CCN(C(=O)c1ccc(NC(=O)c3ccccc3-c3ccccc3)cc1)c1ccccc1-2 | 82.1 |  |
| C[C@@H](N)c1ccc(C(=O)Nc2ccnc3[nH]ccc23)cc1 |  | 13.2 µM (active) |
| CN1c2ccccc2C(=O)N2CCc3c([nH]c4ccccc34)C21 (centres undefined) | 123 |  |
